According to PubChem BioAssay (Tox21):
Records with an inconclusive call do not appear. Active and inactive are the calls of the source. Unless noted, calls come from the whole dose curve; as a rule, active = well fitted curve in the direction sought with a large enough effect in the repeat runs; inconclusive = weak or mixed curves; inactive = no such curve, though single readings can be large; an effect the other way counts as inactive or inconclusive.

Assays:
[1] = molecular target: Androgen receptor (Homo sapiens) (UniProt P10275); assay: qHTS assay to identify small molecule agonists of the androgen receptor (AR) signaling pathway using the MDA cell line (AID 743040; note: nearly all actives have a fitted effect of over 20% in size)
Androgen receptor (Homo sapiens), sequence (P10275 whole entry, looked up): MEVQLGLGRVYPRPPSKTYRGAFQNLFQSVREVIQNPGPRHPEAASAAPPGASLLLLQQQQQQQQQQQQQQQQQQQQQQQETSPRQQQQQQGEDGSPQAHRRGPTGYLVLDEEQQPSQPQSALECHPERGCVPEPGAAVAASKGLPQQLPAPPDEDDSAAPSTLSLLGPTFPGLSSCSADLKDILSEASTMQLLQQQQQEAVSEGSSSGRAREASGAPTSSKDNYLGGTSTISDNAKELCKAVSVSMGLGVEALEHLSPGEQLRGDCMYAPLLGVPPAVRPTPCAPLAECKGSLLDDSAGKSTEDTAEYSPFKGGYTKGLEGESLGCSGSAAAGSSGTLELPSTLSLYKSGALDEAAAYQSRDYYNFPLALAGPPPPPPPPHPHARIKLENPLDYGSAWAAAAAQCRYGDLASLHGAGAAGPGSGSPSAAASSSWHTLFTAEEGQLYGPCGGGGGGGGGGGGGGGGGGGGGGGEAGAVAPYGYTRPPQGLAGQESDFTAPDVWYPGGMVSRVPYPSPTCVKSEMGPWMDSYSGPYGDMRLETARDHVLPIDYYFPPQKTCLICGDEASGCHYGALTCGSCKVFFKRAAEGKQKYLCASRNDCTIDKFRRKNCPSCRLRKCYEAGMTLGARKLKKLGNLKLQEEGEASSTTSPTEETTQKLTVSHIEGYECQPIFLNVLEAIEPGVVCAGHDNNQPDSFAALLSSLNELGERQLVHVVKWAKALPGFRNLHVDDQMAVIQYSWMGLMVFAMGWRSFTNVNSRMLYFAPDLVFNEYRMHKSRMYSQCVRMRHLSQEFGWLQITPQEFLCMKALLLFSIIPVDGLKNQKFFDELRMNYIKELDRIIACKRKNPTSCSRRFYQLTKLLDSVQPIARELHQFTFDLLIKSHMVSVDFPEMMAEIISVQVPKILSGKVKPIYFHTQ
Outline: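 MDA-kb2 breast carcinoma cells carrying MMTV-luciferase (responsive to AR and GR), plated 5 h then treated 16 h with compounds at 37C, 0% CO2. Read-out was ONE-Glo luminescence after 30 min at room temperature.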

[2] = qHTS assay to identify small molecule antagonists of the androgen receptor (AR) signaling pathway using the MDA cell line - cell viability counter screen (AID 743041; note: nearly all actives have a fitted effect of over 45% in size)
Outline: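 MDA-kb2 AR-luc cells (MMTV-luciferase, AR/GR responsive) treated with compounds plus R1881 agonist for 16 h at 37C. CellTiter-Fluor added at 15.5 h; fluorescence read after 30 min in the same wells.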

[3] = molecular target: Androgen receptor (Homo sapiens) (UniProt P10275); assay: qHTS assay to identify small molecule antagonists of the androgen receptor (AR) signaling pathway using the MDA cell line (AID 743042; note: nearly all actives have a fitted effect of over 55% in size)
Outline: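 MDA-kb2 breast carcinoma cells carrying MMTV-luciferase (AR/GR responsive) were co-treated with compounds and the agonist R1881 for 16 h at 37C. Inhibition read as ONE-Glo luminescence; CellTiter-Fluor fluorescence measured in parallel for cytotoxicity.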

[4] = qHTS assay to identify small molecule antagonists of the thyroid receptor (TR) signaling pathway - cell viability counter screen (AID 743064); note: nearly all actives have a fitted effect of over 50% in size
Outline: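 Fluorescence from CellTiter-Fluor, added after 23.5 h exposure at 37 °C, reported viability of GH3.TRE-Luc cells co-treated with compound and 1 nM T3. Measured in the same wells as the luciferase TR readout.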

[5] = qHTS assay to identify small molecule antagonists of the thyroid receptor (TR) signaling pathway (AID 743065); note: series mostly up to about 70 µM; nearly all actives have a fitted effect of over 55% in size
Outline: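 GH3.TRE-Luc rat pituitary cells (two TREs driving luciferase) were dosed with compound, then stimulated with 1 nM T3 (final) for 23.5 h at 37 C. ONE-Glo luminescence was the read-out, with CellTiter-Fluor fluorescence as the cytotoxicity counter-screen.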

[6] = tested on: thyroid hormone receptor (rat, GH3 cells); assay: qHTS assay to identify small molecule agonists of the thyroid receptor (TR) signaling pathway (AID 743066; calls by dose curve)
[7] = molecular target: Estrogen receptor (Homo sapiens) (UniProt P03372); assay: qHTS assay to identify small molecule antagonists of the estrogen receptor alpha (ER-alpha) signaling pathway (AID 743069; active = well fitted curve in the direction sought with a large enough effect in the signal ratio in the repeat runs, not every such curve was filed as active; the % refers to the signal ratio)
Estrogen receptor (Homo sapiens), sequence (P03372 whole entry, looked up): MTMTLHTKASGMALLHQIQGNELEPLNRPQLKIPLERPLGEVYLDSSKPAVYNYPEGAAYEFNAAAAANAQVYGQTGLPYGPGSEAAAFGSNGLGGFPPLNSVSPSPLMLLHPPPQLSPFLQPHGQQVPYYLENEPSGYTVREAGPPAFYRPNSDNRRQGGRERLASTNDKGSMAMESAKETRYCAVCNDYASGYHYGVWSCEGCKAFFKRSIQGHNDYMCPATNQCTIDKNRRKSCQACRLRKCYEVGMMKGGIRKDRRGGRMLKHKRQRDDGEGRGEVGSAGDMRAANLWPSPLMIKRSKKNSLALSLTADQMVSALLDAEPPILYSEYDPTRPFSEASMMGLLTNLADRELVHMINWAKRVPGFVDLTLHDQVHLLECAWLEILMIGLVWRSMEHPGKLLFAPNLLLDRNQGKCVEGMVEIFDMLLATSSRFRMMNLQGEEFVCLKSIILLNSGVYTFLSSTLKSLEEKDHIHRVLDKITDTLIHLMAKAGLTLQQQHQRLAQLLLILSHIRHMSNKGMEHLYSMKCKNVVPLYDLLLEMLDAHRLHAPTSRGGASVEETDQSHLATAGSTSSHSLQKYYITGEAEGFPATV
Outline: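 HEK293 ER-alpha-UAS-bla GripTite cells, held overnight in 2% charcoal-stripped FBS, 5,000 cells/well, preincubated 4 h, then compound plus 17beta-estradiol for 18 h at 37C. Beta-lactamase read by LiveBLAzer B/G FRET substrate, 2 h at room temperature.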

[8] = qHTS assay to identify small molecule antagonists of the estrogen receptor alpha (ER-alpha) signaling pathway - cell viability counter screen (AID 743074; calls by dose curve;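 note: HEK293 cells carrying ER-alpha-UAS-bla reporter stimulated with 17beta-estradiol; nearly all actives have a fitted effect of over 45% in size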)
[9] = molecular target: Estrogen receptor (Homo sapiens) (UniProt P03372); assay: qHTS assay to identify small molecule agonists of the estrogen receptor alpha (ER-alpha) signaling pathway (AID 743075; calls by dose curve)
[10] = molecular target: Estrogen receptor (Homo sapiens) (UniProt P03372); assay: qHTS assay to identify small molecule agonists of the estrogen receptor alpha (ER-alpha) signaling pathway using the BG1 cell line (AID 743079); note: nearly all actives have a fitted effect of over 20% in size
[11] = qHTS assay to identify small molecule antagonists of the estrogen receptor alpha (ER-alpha) signaling pathway using the BG1 cell line (AID 743080; calls by dose curve;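 note: BG1 cells stimulated with 17beta-estradiol alongside compound; series mostly up to about 70 µM; nearly all actives have a fitted effect of over 25% in size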)
Outline: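 Luminescence from a 4×ERE-luciferase reporter in BG1-Luc-4E2 cells served as read-out. Cells, pre-cultured 5 days in stripped-serum phenol-red-free medium, were exposed to compound with 17beta-estradiol co-stimulation for 21.5 h at 37 C.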

[12] = qHTS assay to identify small molecule antagonists of the estrogen receptor alpha (ER-alpha) signaling pathway using the BG1 cell line - cell viability counter screen (AID 743081);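 note: compound given together with 17beta-estradiol as the ER stimulus; series mostly up to about 70 µM; nearly all actives have a fitted effect of over 45% in size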
Aromatase (Homo sapiens) = Aromatase (Homo sapiens) (UniProt P11511); assay: qHTS assay to identify aromatase inhibitors (AID 743083); note: series mostly up to about 70 µM; nearly all actives have a fitted effect of over 55% in size
Aromatase (Homo sapiens), sequence (P11511 whole entry, looked up): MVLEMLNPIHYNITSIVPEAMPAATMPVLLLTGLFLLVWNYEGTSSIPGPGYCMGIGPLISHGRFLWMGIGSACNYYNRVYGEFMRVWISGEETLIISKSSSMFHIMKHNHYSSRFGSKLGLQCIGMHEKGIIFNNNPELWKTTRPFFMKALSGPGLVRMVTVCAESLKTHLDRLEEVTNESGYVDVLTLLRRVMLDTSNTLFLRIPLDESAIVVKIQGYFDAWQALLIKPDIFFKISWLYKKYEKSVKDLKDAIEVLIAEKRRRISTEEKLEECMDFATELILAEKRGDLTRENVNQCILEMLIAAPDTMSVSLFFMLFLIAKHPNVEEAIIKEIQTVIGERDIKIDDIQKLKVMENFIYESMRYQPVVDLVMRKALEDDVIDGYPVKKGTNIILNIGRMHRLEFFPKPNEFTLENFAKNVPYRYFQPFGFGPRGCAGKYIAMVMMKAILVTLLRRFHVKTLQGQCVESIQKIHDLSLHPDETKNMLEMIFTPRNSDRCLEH

[13] = qHTS assay to identify aromatase inhibitors - cell viability counter screen (AID 743084);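 note: cells stimulated with testosterone during compound exposure; nearly all actives have a fitted effect of over 55% in size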
[14] = molecular target: Aryl hydrocarbon receptor (Homo sapiens) (UniProt P35869); assay: qHTS assay to identify small molecule that activate the aryl hydrocarbon receptor (AhR) signaling pathway (AID 743085);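 note: HG2L7.5c1 human HepG2 liver cells with stably integrated DRE-driven firefly reporter; series mostly up to about 70 µM; nearly all actives have a fitted effect of over 15% in size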
Aryl hydrocarbon receptor (Homo sapiens), sequence (P35869 whole entry, looked up): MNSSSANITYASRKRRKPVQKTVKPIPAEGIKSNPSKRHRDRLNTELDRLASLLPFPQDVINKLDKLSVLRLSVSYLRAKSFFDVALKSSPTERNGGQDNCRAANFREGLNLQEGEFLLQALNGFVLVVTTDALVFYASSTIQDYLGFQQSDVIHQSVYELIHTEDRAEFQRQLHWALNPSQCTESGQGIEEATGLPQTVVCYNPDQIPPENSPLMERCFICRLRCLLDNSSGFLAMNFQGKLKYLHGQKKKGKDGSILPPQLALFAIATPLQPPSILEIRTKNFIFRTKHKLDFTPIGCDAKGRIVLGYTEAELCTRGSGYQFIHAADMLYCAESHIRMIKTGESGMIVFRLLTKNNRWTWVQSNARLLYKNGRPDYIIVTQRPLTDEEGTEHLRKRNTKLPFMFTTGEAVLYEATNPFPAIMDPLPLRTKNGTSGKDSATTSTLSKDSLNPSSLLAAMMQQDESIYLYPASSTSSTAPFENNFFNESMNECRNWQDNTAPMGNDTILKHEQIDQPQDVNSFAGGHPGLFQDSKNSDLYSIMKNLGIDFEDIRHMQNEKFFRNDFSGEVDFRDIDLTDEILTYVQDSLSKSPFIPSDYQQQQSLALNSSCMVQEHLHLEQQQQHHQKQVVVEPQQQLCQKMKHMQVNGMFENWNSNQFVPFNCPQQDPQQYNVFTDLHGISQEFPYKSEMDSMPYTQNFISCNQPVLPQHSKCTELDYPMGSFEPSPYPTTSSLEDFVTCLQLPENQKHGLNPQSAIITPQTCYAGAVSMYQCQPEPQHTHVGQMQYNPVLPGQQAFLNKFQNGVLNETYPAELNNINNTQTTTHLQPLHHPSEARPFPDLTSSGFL
Outline: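 Cell line HG2L7.5c1 (human hepatoma, 20× DRE-luc). Plated, 5 h 37C, compound/DMSO added, 24 h 37C. CellTiter-Fluor 30 min 37C → fluorescence; then ONE-Glo 30 min RT → luminescence.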

[15] = qHTS assay to identify small molecule that activate the aryl hydrocarbon receptor (AhR) signaling pathway - cell viability counter screen (AID 743086);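 note: HepG2 liver cells carrying the AhR DRE luciferase reporter; series mostly up to about 70 µM; nearly all actives have a fitted effect of over 45% in size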
Outline: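 HepG2-AhR-luc (HG2L7.5c1) cells, 4000/well, treated 24 h at 37 C with compound; viability measured as CellTiter-Fluor fluorescence after 30 min in the same wells as the luciferase read.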

[16] = molecular target: Peroxisome proliferator-activated receptor gamma (Homo sapiens) (UniProt P37231); assay: qHTS assay to identify small molecule agonists of the peroxisome proliferator-activated receptor gamma (PPARg) signaling pathway (AID 743094; active = well fitted activation curve with a large enough effect in the signal ratio in the repeat runs, not every such curve was filed as active; the % refers to the signal ratio)
Peroxisome proliferator-activated receptor gamma (Homo sapiens), sequence (P37231 whole entry, looked up): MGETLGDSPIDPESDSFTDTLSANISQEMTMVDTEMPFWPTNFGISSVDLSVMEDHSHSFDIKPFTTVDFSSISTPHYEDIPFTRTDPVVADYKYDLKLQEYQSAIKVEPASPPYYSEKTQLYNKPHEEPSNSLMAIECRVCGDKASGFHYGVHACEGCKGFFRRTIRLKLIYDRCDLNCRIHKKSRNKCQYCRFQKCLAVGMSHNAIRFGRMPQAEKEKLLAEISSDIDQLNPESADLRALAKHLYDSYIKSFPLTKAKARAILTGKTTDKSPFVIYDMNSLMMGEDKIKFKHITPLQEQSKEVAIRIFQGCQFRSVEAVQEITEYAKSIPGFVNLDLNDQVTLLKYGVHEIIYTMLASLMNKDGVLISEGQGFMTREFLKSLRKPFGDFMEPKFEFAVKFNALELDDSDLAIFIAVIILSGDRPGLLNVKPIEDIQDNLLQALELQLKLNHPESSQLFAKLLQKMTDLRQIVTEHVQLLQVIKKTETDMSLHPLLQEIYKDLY
Outline: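 Following 5 h plating at 37C, PPARg-bla HEK293H cells receive compound or DMSO for 17 h; fluorescence intensity is recorded after LiveBLAzer B/G loading for 1 h at room temperature.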

[17] = qHTS assay to identify small molecule antagonists of the estrogen related receptor (ERR) signaling pathway - cell viability counter screen (AID 1224818);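 note: series mostly up to about 46 µM; viability measured after 17.5 h of compound exposure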
Outline: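 In the same ERR cell assay, compound-treated wells (17.5 h, 37 C) were multiplexed with a fluorogenic viability reagent, CellTiter-Fluor, read after 30 min to flag cytotoxic substances.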

[18] = qHTS assay to identify small molecule antagonists of the estrogen related receptor (ERR) signaling pathway (AID 1224819;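 note: luminescence from an ERR-driven luciferase reporter measured with One-Glo reagent; series mostly up to about 46 µM; nearly all actives have a fitted effect of over 50% in size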)
Outline: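 qHTS in ERR cells, 2,000/well, 1536 format. Cpd (DMSO) added after 6 h settle, 18 h 37 C. One-Glo luminescence, 30 min RT.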

[19] = qHTS assay to identify small molecule agonists of the estrogen related receptor (ERR) signaling pathway (AID 1224820)
Outline: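 Cells: ERR line from NTP, 2,000/well. Pre-incubation 6 h, 37 C/5% CO2. Compound (DMSO) pin transfer, 18 h 37 C. One-Glo, 30 min RT, luminescence.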

[20] = tested on: estrogen-related receptor alpha (ERRalpha) with PGC-1alpha coactivator, human; assay: qHTS assay to identify small molecule antagonists of the estrogen related receptor signaling pathway with the pleiotropic PPARgamma coactivator (PGC) (AID 1224821; calls by dose curve;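 note: series mostly up to about 46 µM; lower luminescence signal means antagonism of PGC/ERR signalling; nearly all actives have a fitted effect of over 50% in size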)
Outline: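 Luminescent read-out (One-Glo, 30 min at room temperature) following 18 h treatment of PGC/ERR cells at 37 C with compounds delivered in DMSO. Cells had settled 6 h at 37 C/5% CO2 before dosing.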

[21] = qHTS assay to identify small molecule antagonists of the estrogen related receptor signaling pathway with the pleiotropic PPARgamma coactivator (PGC) cell viability counter screen (AID 1224822; note: series mostly up to about 46 µM)
Outline: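 Compounds in DMSO, with positive and negative controls, were applied to PGC/ERR cells (2,000/well) and left 17.5 h at 37 C before CellTiter-Fluor detection.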

[22] = qHTS assay to identify small molecule agonists of the estrogen related receptor signaling pathway with the pleiotropic PPARgamma coactivator (PGC) (AID 1224823)
Outline: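 Steps: plate PGC/ERR cells at 2,000 cells/well; incubate 6 h, 37 C/5% CO2; pin-transfer compounds (DMSO); incubate 18 h, 37 C; add One-Glo; 30 min RT; read luminescence.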

[23] = molecular target: Nuclear receptor subfamily 1 group I member 2 (Homo sapiens) (UniProt O75469); assay: CYP3A4 induction through human pregnane X receptor (PXR) by small molecules, qHTS assay (AID 1346984); note: nearly all actives have a fitted effect of over 40% in size
Outline: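 qHTS, concentration-response format: HepG2 DPX-2 line, PXR/CYP3A4-luc. Exposure 24 h, 37C. Substrate Luciferin-IPA 3uM final, 3 h. Detection One-Glo, 30 min RT.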

[24] = molecular target: Nuclear receptor subfamily 1 group I member 2 (Homo sapiens) (UniProt O75469); assay: Human pregnane X receptor (PXR) activation by small molecules, qHTS assay (AID 1346985); note: nearly all actives have a fitted effect of over 40% in size
Outline: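 DPX-2 cells (HepG2 co-transfected with a PXR response element and a CYP3A4-promoter luciferase construct) were seeded at 2,000 per well, rested 5 hr at 37C, then exposed to DMSO-dissolved compounds for 24 hr. Activation was read as luciferase luminescence.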

Measured: Potency

CCCCCN(C)CCC(O)(P(=O)(O)O)P(=O)(O)O
inactive: all assays above
